For 35 compounds, outcome and AC50 results are on record in PubChem BioAssay (EPA / NIEHS).

Structures are written as SMILES. Activity calls are given as the source filed them. Rule for the calls, unless noted: active = hit-call score of the fitted dose curve at least 0.9, where 1 is the maximum; inconclusive = response in the unintended direction; inactive = score below 0.9.

The target of the first assay is Peroxisome proliferator-activated receptor gamma (Homo sapiens) (UniProt P37231). Kind of assay: OT_PPARg_PPARgSRC1_1440: Odyssey Thera (OT) 24-hour Protein-Complementation Assay for Peroxisome Proliferator-activated Receptor Gamma/ SRC-1 Co-activator (AID 2283388).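 Note: nuclear to cytoplasmic ratio of reconstituted Venus YFP fluorescence in fixed imaged cells.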
Sequence of Peroxisome proliferator-activated receptor gamma (Homo sapiens) (P37231 whole entry, looked up): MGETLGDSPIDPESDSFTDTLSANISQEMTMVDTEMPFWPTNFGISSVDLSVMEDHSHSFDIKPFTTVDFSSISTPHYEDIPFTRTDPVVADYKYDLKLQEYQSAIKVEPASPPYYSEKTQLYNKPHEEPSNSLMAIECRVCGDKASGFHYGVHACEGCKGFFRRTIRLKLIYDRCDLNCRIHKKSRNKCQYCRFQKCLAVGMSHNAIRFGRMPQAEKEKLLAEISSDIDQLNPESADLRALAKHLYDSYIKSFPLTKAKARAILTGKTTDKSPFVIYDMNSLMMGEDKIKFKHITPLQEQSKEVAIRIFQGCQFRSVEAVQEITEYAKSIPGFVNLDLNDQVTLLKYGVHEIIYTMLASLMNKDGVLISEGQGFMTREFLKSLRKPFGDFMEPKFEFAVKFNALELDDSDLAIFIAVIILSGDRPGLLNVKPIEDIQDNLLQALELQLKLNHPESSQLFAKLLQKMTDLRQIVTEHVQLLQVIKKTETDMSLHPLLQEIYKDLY
Conditions: not given
The procedure, abridged: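 Readout: nuclear-to-cytoplasmic 488 nm fluorescence ratio, ≥350 cells per image, 8 images per well, after 24 h compound exposure of HEK293T expressing PPARg/SRC-1 split-YFP fusions. Activity fitted in positive direction against DMSO.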
Consider `Cc1cccc(N)c1`, for which the call was inactive. Still for that read-out and setting: the same measure for `COC(N)=O`: “inactive”; for `Nc1ccc2ccccc2c1`: “inactive”; for `O=[N+]([O-])c1ccccc1`: “inactive”. On the same count and under the same terms, the same measure for `[N-]=[N+]=[N-]`: “inactive”. With `O=P1(N(CCCl)CCCl)NCCCO1` (centres undefined), the result was inactive. Turning to `Nc1cc2c3c(c1)C(c1ccccc1)=N[C@@H](NC(=O)c1cccnc1)C(=O)N3CC2`, the result was inactive. On to `CCC1(c2ccccc2)C(=O)N=C(O)NC1=O` (centres undefined), for which the compound was called inactive. Still for that read-out and setting: the value for `COCCOCCO` was “inactive”; that for `c1ccc(OP(Oc2ccccc2)Oc2ccccc2)cc1` was “inactive”; that for `CC(C)(C)c1ccc(O)cc1` was “inactive”. Same read-out and setting: the same measure for `CC(Cl)(Cl)C(=O)O`: “inactive”; for `CC(Cc1ccc(OCC(=O)O)cc1)NCC(O)c1csc(C(F)(F)F)n1` (centres undefined): “inactive”; for `CN(C)C(=O)Cl`: “inactive”.

On to `CC1(C)CN=C(NN=C(/C=C/c2ccc(C(F)(F)F)cc2)/C=C/c2ccc(C(F)(F)F)cc2)NC1`, for which the compound was called inactive.

In the case of `FC(F)(F)c1ccc(Cl)cc1`, the compound was classed as inactive. Still for that read-out and setting: the value for `CCOS(=O)(=O)OCC` was “inactive”; that for `ClC(Cl)c1ccccc1` was “inactive”.

For the compound `O=C(O)CF`, the compound was called inactive. Regarding `Nc1ccc(Cl)cc1`, the call was inactive. In the case of `CCCCOCCOP(=O)(OCCOCCCC)OCCOCCCC`, the compound was classed as inactive. On the same count and under the same terms, the same measure for `CCOP(=S)(Oc1ccc([N+](=O)[O-])cc1)c1ccccc1` (centres undefined): “inactive”; for `c1ccc2c(c1)sc1ccccc12`: “inactive”; for `c1ccc2c(c1)Nc1ccccc1S2`: “inactive”. For the compound `CCCCOCC1CO1` (centres undefined), the result was inactive. Same read-out and setting: the value for `CSC(C)(C)C=NO` was “inactive”.

Read-out in another assay: not listed separately
The experiment in a line: CEETOX_H295R_11DCORT: CeeTox H295R High-throughput Steroidogenesis Assay for 11-Deoxycortisol (11DCORT) (AID 2283432; active = hit-call score of the fitted dose curve at least 0.9, where 1 is the maximum; inactive = score below 0.9;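 for AC50: human adrenal H295R cells prestimulated with 10 µM forskolin for 48 h; 11-deoxycortisol secreted into the medium measured by LC-MS/MS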). The note with it: actives raise or lower the signal. An outline of the steps:
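Steroidogenesis in human H295R cells: 48 h chemical exposure after forskolin priming, 11-deoxycortisol measured by LC-MS/MS.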
For the compound `ClC(Cl)=C(c1ccc(Cl)cc1)c1ccccc1Cl`, the result was inactive. As to `Nc1cc2c3c(c1)C(c1ccccc1)=N[C@@H](NC(=O)c1cccnc1)C(=O)N3CC2`, the AC50 is 62 µM (active). Regarding `Oc1ccc(I)cc1`, the call was inactive. Same read-out and setting: the same measure for `c1ccc(OP(Oc2ccccc2)Oc2ccccc2)cc1`: “inactive”. Regarding `CCOP(=S)(NC(C)C)Oc1ccccc1C(=O)OC(C)C` (centres undefined), the AC50 was 12.8 µM (active). Take `COP(N)(=S)OC`: the outcome was inactive.

On to `CC(=O)c1ccc(-c2ccccc2)cc1`, for which the result was inactive. Still for that read-out and setting: the same measure for `CCOP(=S)(OCC)SCn1nnc2ccccc2c1=O`: “inactive”; for `CC(C)Nc1ccc(Nc2ccccc2)cc1`: “inactive”. Still for that read-out and setting: the same measure for `Nc1ccc(Cl)cc1`: “inactive”; for `CCCCOCCOP(=O)(OCCOCCCC)OCCOCCCC`: “inactive”; for `Nc1ccc([N+](=O)[O-])cc1Cl`: “inactive”. As for `N#Cc1c(-c2ccc(Cl)cc2)[nH]c(C(F)(F)F)c1Br`, the AC50 is 0.37 µM (active).

Broadly, the AC50 is the concentration at which the activity in the assay is half-maximal.
